Source: PubChem BioAssay
Records with an inconclusive call do not appear. For some of these results: Entries with a potency or affinity are not part of this list. Calls of active or inactive are those of the source. Unless noted, how the calls were made is not given here.

Legend:
[1] = test system: Hepatitis C virus NS3 helicase; test: HCV NS3 helicase inhibitors, primary screen, biochemical, fluorescence polarization, LOPAC1280 library (AID 687035; in the data active means inhibition above about 37%); settings: Purified HCV NS3 helicase, Cy5-dT15 ssDNA binding fluorescence polarization; stronger effect = higher value; concentration not given here
[2] = Cy5 fluorescence quenching or enhancement artefacts, artefact control for HCV NS3 helicase inhibitor project, biochemical, LOPAC1280 (AID 687037); settings: Cy5-DNA-NS3h complex fluorescence interference counterscreen
[3] = phospholipid biosynthesis inhibitors in animal cells, primary screen, cell-based, LOPAC library, screen 4 (AID 1347384); settings: phospholipid biosynthesis inhibition screen, at 10 µM
[4] = circadian clock period modulators, cell-based, LOPAC library, luminescence reporter (AID 2774); settings: circadian reporter cells, at 7 µM, actives lie on both sides;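 further: values are relative to mean of DMSO wells on each plate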
[5] = growth inhibition of DIPG glioma cells, dose response, cell-based, SU-DIPG-XIII, MIPE4.0, CellTiter-Glo, qHTS (AID 1347061; cut-off not given, nearly all actives have AC50 up to about 37 µM;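 further: cells exposed to compound for 48 hours before readout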); settings: SU-DIPG-XIII viability, CellTiter-Glo ATP luminescence
[6] = growth inhibition of DIPG glioma cells, dose response, cell-based, SU-DIPG-XVII, MIPE5.0, CellTiter-Glo, qHTS (AID 1347060; cut-off not given, nearly all actives have AC50 up to about 26 µM;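 on AC50: cells exposed to compound for 48 hours before viability readout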); settings: SU-DIPG-XVII viability, CellTiter-Glo ATP luminescence
[7] = polyglutamine-triggered caspase-3 activation inhibitors, cell-based (AID 1583); settings: polyglutamine-induced caspase-3 activation, cell assay; stronger effect = higher value;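 tested at 10 µM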
[8] = suppressors of polyQ aggregation in yeast, 75Q-TubU reporter (AID 1593); settings: Yeast 75Q polyglutamine aggregation reporter
[9] = rescue of polyQ-huntingtin neuronal dysfunction in worms, whole organism, C. elegans mechanosensory neurons, N-terminal huntingtin (AID 1599); settings: touch response, stronger effect = higher value
[10] = inhibitors of mitochondrial cytochrome c release, biochemical, purified mitochondria (AID 1603); settings: stronger effect = lower value;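 further: mouse liver mitochondria challenged with calcium chloride; signal normalized to the plate average as 100%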
[11] = inhibitors of polyQ protein aggregation (AID 1604); settings: polyglutamine-induced protein aggregation inhibition assay; stronger effect = higher value; tested at 2.5 µM
[12] = enhancers of glutamate uptake in motor neurons, MN-1 cell line (AID 1612); settings: MN-1 motor neuron cells, stronger effect = higher value;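 further: tested at 1 µM final; 0% = mean of DMSO vehicle wells on each plate; positive means more glutamate uptake than control and negative means less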
[13] = reducers of polyQ inclusions in PC12 cells, cell-based, NGF-treated PC12, GFPQ80 (AID 1614); settings: PC12 NGF-treated GFP-polyQ80 inclusion reduction;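 further: lower means fewer inclusions and 0 means no inclusions at all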
[14] = suppressors of polyglutamine aggregation in yeast, 75Q-TubH (AID 1616); settings: S. cerevisiae 75Q-TubH polyglutamine aggregation suppression; stronger effect = higher value
[15] = modifiers of HSF1 nuclear foci, imaging, Selleck Cancer Library (AID 1347162; in the data active means plate-normalised HSF1 focus index below about 0.46); settings: human cells, at 10 µM; SSMD: measured here: HSF1 foci SSMD mean; cell count: measured here: cell number; plate-normalised HSF1 focus index: stronger effect = lower value

O=C1Cc2cc(CCN3CCN(c4nsc5ccccc45)CC3)c(Cl)cc2N1
inhibition [1]: 2% (inactive)
fluorescence ratio (interference) [2]: 1 (inactive)
outcome [3]: inactive

Clc1ccc(Cn2c(CN3CCCC3)nc3ccccc32)cc1
period change [4]: 0.175 h (inactive)
inhibition [1]: 0% (inactive)
fluorescence ratio (interference) [2]: 1 (inactive)
outcome [3]: inactive

CCN(C)C(=O)Oc1cccc([C@H](C)N(C)C)c1
outcome [5]: inactive

CC(=O)c1ccc2c(c1)N(CCCN(C)C)c1ccccc1S2
outcome [3]: inactive

O=C(O)CN(CCN(CC(=O)O)CC(=O)O)CCN(CC(=O)O)CC(=O)O
period change [4]: 0.145 h (inactive)
inhibition [1]: -2% (inactive)
fluorescence ratio (interference) [2]: 1 (inactive)
outcome [3]: inactive

NC(N)=NC(N)=NCCc1ccccc1
outcome [6]: inactive

CC(C)(Oc1ccc(C2CC2(Cl)Cl)cc1)C(=O)O (configuration not stated)
period change [4]: 0.045 h (inactive)
inhibition [1]: -1% (inactive)
fluorescence ratio (interference) [2]: 1 (inactive)
outcome [5]: inactive
outcome [3]: inactive

CCN(CC)C(=O)c1ccc(O)c(OC)c1
period change [4]: -1.55 h (active)
inhibition [1]: 0% (inactive)
fluorescence ratio (interference) [2]: 1 (inactive)
outcome [3]: inactive

CN(N=O)C(=O)N[C@@H]1[C@@H](O)[C@H](O)[C@@H](CO)O[C@@H]1O
inhibition [7]: -0.83%
score [8]: 1.48
rescue above control [9]: -12.1
cytochrome c release ratio [10]: 1.09
inhibition of aggregation [11]: 69%
glutamate uptake change [12]: -14.8%
inclusion score [13]: 2
aggregation suppression score [14]: 1.03
outcome [6]: inactive

O=[N+]([O-])c1ccc(O)c2ncccc12
AC50 [6]: 6610 nM (active)

CC(C)Cn1cnc2c(N)nc3ccccc3c21
outcome [6]: inactive

NCCCNCCSP(=O)(O)O
period change [4]: -0.025 h (inactive)
inhibition [1]: -3% (inactive)
fluorescence ratio (interference) [2]: 1 (inactive)
outcome [3]: inactive

Cn1c(=O)c2c(ncn2CC2OCCO2)n(C)c1=O
outcome [6]: inactive

COc1cccc2c1C(=O)c1c(O)c3c(c(O)c1C2=O)C[C@@](O)(C(C)=O)C[C@@H]3O[C@H]1C[C@H](N)[C@H](O)[C@H](C)O1
AC50 [6]: 118 nM (active)
SSMD [15]: -15.6
cell count [15]: 7130
plate-normalised HSF1 focus index [15]: 0.198 (active)

COc1cc2c(c(OC)c1OC)-c1ccc(OC)c(=O)cc1[C@@H](NC(C)=O)CC2
inhibition [7]: -76.8%
score [8]: 1.26
rescue above control [9]: -5.06
cytochrome c release ratio [10]: 0.87
inhibition of aggregation [11]: 97.2%
glutamate uptake change [12]: -10.3%
aggregation suppression score [14]: 1.64
period change [4]: -0.41 h (inactive)
inhibition [1]: -1% (inactive)
fluorescence ratio (interference) [2]: 1 (inactive)
AC50 [6]: 29.5 nM (active)
outcome [3]: inactive

Cc1cc(=O)oc2cc(O)ccc12
AC50 [5]: 418 nM (active)

Cc1nc(Nc2ncc(C(=O)Nc3c(C)cccc3Cl)s2)cc(N2CCN(CCO)CC2)n1
AC50 [6]: 16600 nM (active)
SSMD [15]: -0.87
cell count [15]: 6550
plate-normalised HSF1 focus index [15]: 0.957 (inactive)

OC(CCN1CCCCC1)(c1ccccc1)C1CC2C=CC1C2 (configuration not stated)
inhibition [1]: -3% (inactive)
fluorescence ratio (interference) [2]: 1 (inactive)
outcome [5]: inactive
outcome [3]: inactive

C[C@H]1[C@H](NC(=O)/C(=N/OC(C)(C)C(=O)O)c2csc(N)n2)C(=O)N1S(=O)(=O)O (stereo in doubt)
outcome [5]: inactive

COc1ccc2[nH]c(S(=O)Cc3ncc(C)c(OC)c3C)nc2n1 (configuration not stated)
outcome [6]: inactive

O=C(O)[C@H](O)[C@@H](O)[C@H](O[C@@H]1O[C@H](CO)[C@H](O)[C@H](O)[C@H]1O)[C@H](O)CO
outcome [6]: inactive

O=C(O)c1cc(=O)[nH]c(=O)[nH]1
outcome [6]: inactive

CN1CCN(c2c(F)cc3c(=O)c(C(=O)O)cn4c3c2OCN4C)CC1
outcome [5]: inactive

CNC1CCCN(c2c(F)cc3c(=O)c(C(=O)O)cn(C4CC4)c3c2OC)C1 (configuration not stated)
outcome [6]: inactive

CNCCCC1c2ccccc2C=Cc2ccccc21
period change [4]: -0.13 h (inactive)
inhibition [1]: -3% (inactive)
fluorescence ratio (interference) [2]: 0.9 (inactive)
outcome [3]: inactive

CN1CCN(c2c(F)cc3c(=O)c(C(=O)O)cn(CCF)c3c2F)CC1
outcome [5]: inactive

COc1c(C)c2c(c(O)c1C/C=C(\C)CCC(=O)OCCN1CCOCC1)C(=O)OC2
AC50 [6]: 590 nM (active)
SSMD [15]: -0.00851
cell count [15]: 7610
plate-normalised HSF1 focus index [15]: 0.999 (inactive)

CCCN(CCC)CCc1cccc2c1CC(=O)N2
period change [4]: 0.155 h (inactive)
inhibition [1]: -3% (inactive)
fluorescence ratio (interference) [2]: 1 (inactive)
outcome [3]: inactive

CCCCCCCCCCCCCCCCCCCCCCO
outcome [5]: inactive

COc1cc2ncnc(Nc3ccc(F)c(Cl)c3)c2cc1OCCCN1CCOCC1
AC50 [5]: 38200 nM (active)
SSMD [15]: -3.63
cell count [15]: 5320
plate-normalised HSF1 focus index [15]: 0.813 (inactive)

O=C(CCCCCCC(=O)Nc1ccccc1)NO
AC50 [6]: 1860 nM (active)
SSMD [15]: -0.489
cell count [15]: 6970
plate-normalised HSF1 focus index [15]: 0.984 (inactive)

C#CCN(C)CCCOc1ccc(Cl)cc1Cl
period change [4]: 0.03 h (inactive)
inhibition [1]: -6% (inactive)
fluorescence ratio (interference) [2]: 1 (inactive)
outcome [3]: inactive

CNCCc1ccccn1
inhibition [7]: 24.5%
score [8]: 1.2
rescue above control [9]: -9.72
cytochrome c release ratio [10]: 0.91
inhibition of aggregation [11]: 75.9%
glutamate uptake change [12]: -5.29%
inclusion score [13]: 2
aggregation suppression score [14]: 1.84

N=C(N)N1CCc2ccccc2C1
outcome [3]: inactive

C[C@@H](O)[C@H]1C(=O)N2C(C(=O)O)=C(SCCN=CN)C[C@H]12
inhibition [1]: -1% (inactive)
fluorescence ratio (interference) [2]: 1 (inactive)
outcome [3]: inactive

CC(=O)Oc1cc(C(C)C)c(OCCN(C)C)cc1C
period change [4]: -0.155 h (inactive)
inhibition [1]: -6% (inactive)
fluorescence ratio (interference) [2]: 1 (inactive)
outcome [3]: inactive

CN(C(=O)CN(CCO)CC(=O)N(C)C(C)(C)Cc1ccccc1)C(C)(C)Cc1ccccc1
inhibition [7]: -62.8%
score [8]: 1.1
rescue above control [9]: 0
cytochrome c release ratio [10]: 5.27
inhibition of aggregation [11]: 66.7%
glutamate uptake change [12]: -0.7%
aggregation suppression score [14]: 1.14

CN(C)CC/C=C1\c2ccccc2Sc2ccc(Cl)cc21
inhibition [7]: 3.29%
score [8]: 0.95
rescue above control [9]: 0
cytochrome c release ratio [10]: 1.06
inhibition of aggregation [11]: 59.1%
glutamate uptake change [12]: 14.9%
aggregation suppression score [14]: 0.956

Cc1c(N)c(=O)n(-c2ccccc2)n1C
inhibition [7]: 13.4%
score [8]: 1.65
rescue above control [9]: -0.44
cytochrome c release ratio [10]: 0.9
inhibition of aggregation [11]: 81.5%
glutamate uptake change [12]: -10.8%
inclusion score [13]: 1
aggregation suppression score [14]: 1.31

CC(=O)N[C@@H](CC(C)C)C(=O)O
inhibition [7]: 23.7%
score [8]: 0.82
rescue above control [9]: 14.2
cytochrome c release ratio [10]: 1.03
inhibition of aggregation [11]: 74.7%
glutamate uptake change [12]: 2.89%
inclusion score [13]: 2
aggregation suppression score [14]: 0.909
